# PubChem BioAssay AID1345083 (National Center for Advancing Translational Sciences (NCATS), 2018)
# In all, about 94,000 compounds went through this assay and about 6,200 (6.6%) were called active. Another 31% or so got no clear call; they are omitted. Calls follow the shape of the dose curve; as a rule, active = well fitted inhibition curve with a large enough effect; inconclusive = small, poorly fitted or top-dose-only effect; inactive = flat fitted curve, though single readings scatter. For the sample, actives were picked, then their nearest neighbours and some compounds at random.
# Test: Cytotoxic Profiling in HEK 293 Cell Line of Diverse Libraries Using Quantitative High-Throughput Screening; also: nearly all actives have a fitted effect of over 60% in size
# Conditions: HEK 293 viability, ATP luminescence (CellTiter-Glo), 48-72 h; series mostly up to 115 µM; activity change, negative = cytotoxicity: at the top concentration
# Summary of the method: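 HEK 293 cells at 250 cells/well were exposed to compounds by pintool transfer for 48 or 72 hr at 37 degree Celsius, 5% CO2. Viability was read as ATP-coupled luminescence with CellTiter-Glo after 10 min at room temperature.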
# % is scaled to controls: 0 for no effect and ±100 for the full control effect; potency is read from the fitted curve at half-maximal effect.
Compound,Potency,"activity change, negative = cytotoxicity",outcome
COc1ccc(-c2cccc(C(=O)N3CCC(NC(=O)c4ccc(C(F)(F)F)cc4)CC3)c2)nn1,39.8 µM (active),–,–
Cc1ccccc1CN1CCc2ncc(C(=O)NCCOc3ccccc3)n2CC1,79.4 µM (active),–,–
COc1ccc(S(=O)(=O)N2CCC(N(C(=O)C3CC3)C3CCOCC3)CC2)cc1,–,0.262% (inactive),–
CC(=O)Nc1cccc(OCC2CN(Cc3cccc(C(F)(F)F)c3)C(=O)c3c(ccnc3-c3ccc(OCC(=O)O)cc3)O2)c1 (configuration not stated),–,-9.98% (inactive),–
CCC(C)NC(=O)Cc1csc2nc(C)c(-c3cc(C)n(-c4ccc(C(C)C)cc4)n3)c(=O)n12 (configuration not stated),–,–,inactive
COc1ccc(-c2[nH]nc3ncc(-c4cn[nH]c4)nc23)cc1F,–,-65.2% [at 172 µM] (inactive),–
CN(C)c1ccc(C(=O)N[C@H]2C[C@H]3C(=O)NC[C@@H](CCC(=O)N4CCc5ccccc54)N3C2)cc1,–,-18.7% (inactive),–
O=C(NCCOc1ccccc1)c1nc2c(o1)CCN(CC1CCCCC1)CC2,100 µM (active),–,–
NC1CCCCN(C(=O)c2ccc3n[nH]nc3c2)C1 (configuration not stated),–,-10.8% (inactive),–
COc1ccc(N2CC(COc3ccccc3)Oc3ncccc3[S+]2(=O)[O-])cc1 (configuration not stated),–,-26% [at 57.5 µM] (inactive),–
Cc1nn2c(c1-c1ccccc1-c1ccccc1)N(C(=O)CN1CCOCC1)CCC2,–,-19.4% [at 172 µM] (inactive),–
O=C(Nc1cccc(-n2cccn2)c1)C1CCCN(C2CCN(Cc3ccco3)CC2)C1 (configuration not stated),–,-1.69% (inactive),–
CCCc1sc(NC(=O)C[C@H]2NC(=O)c3ccccc3NC2=O)nc1C(=O)OC,–,-32.3% (inactive),–
CCC(C)NC(=O)C1(c2ccc(NS(C)(=O)=O)cc2)CCCCC1 (configuration not stated),–,-8.9% (inactive),–
Cc1nc(C)c(C(=O)N2CCC3(CC2)CC(N2CCCC2)CCO3)s1 (configuration not stated),–,0.51% (inactive),–
COc1cccc(CNC(=O)c2cc(-c3ccc(Cl)nc3)nc3c2cnn3C)c1,–,-8.6% (inactive),–
C[S+](=O)([O-])NC1CC2(CCN(Cc3ccc(O)cc3)CC2)c2ccccc21 (configuration not stated),–,-13.3% (inactive),–
CNC(=O)[C@@H]1C[C@@H](O)CN1C1CCN(C(=O)C2(c3ccccc3)CC2)CC1,–,–,inactive
O=C(CCn1ccn2nc3c(c2c1=O)CCCC3)Nc1ccc(F)cc1Cl,–,-2.23% (inactive),–
O=C(c1ccccc1F)N1CCC(c2nn(-c3ccc(Cl)cc3)c(=O)[nH]2)CC1,79.4 µM (active),–,–
CC(=O)N1CCc2ccc(C(=O)N3CCCCCC3)cc21,–,-7.22% (inactive),–
NC(=O)c1cccnc1OC1CCN(Cc2cccnc2)CC1,–,-1.27% (inactive),–
COCCN1C(=O)[C@@H]2C[C@@H](CN2C(=O)Nc2ccccc2)Oc2ccccc21,–,–,inactive
COc1ccc(-c2cc(N3CCC(NC(=O)c4ccc(N(C)C)cc4)C3)n[nH]2)cc1 (configuration not stated),70.8 µM (active),–,–

Compound,Potency,"activity change, negative = cytotoxicity",outcome
O=C(NCC1CCOCC1)c1ccc2[nH]ccc2c1,–,-0.244% (inactive),–
Cc1cc2nc3n(c(=O)c2n1CC(=O)NC1CCCCC1)CCCC3,–,8.3% (inactive),–
Cc1cnc(CC2CCN(S(=O)(=O)c3ccc(C#N)cc3)C2)n1Cc1ccccc1 (configuration not stated),44.7 µM (active),–,–
COc1ccc(CN2CCC3(Cc4ccccc4CNC3=O)C2)cc1OC (configuration not stated),–,-18.4% (inactive),–
CCOc1nccnc1NC1CCN(C(=O)c2cccnc2)CC1,–,6.7% (inactive),–
CN1CCCCCCN(C(=O)Nc2ccccc2)CCC1=O,–,-17.9% (inactive),–
CN(CCO)CC1(O)CCCN(Cc2ccccc2F)C1=O (configuration not stated),–,–,inactive
CN(C)C(=O)N1CCCC(C(=O)N2CCC(N3Cc4cccn4C3=O)CC2)C1 (configuration not stated),–,-6.08% (inactive),–
CN(Cc1csc(-c2ccccc2)n1)c1cc(C2CC(O)C2)nc(N)n1 (configuration not stated),25.1 µM (active),–,–
O=C(CCC1CCCC1)N1CCN2CCS(=O)(=O)N(C3CC3)C(=O)C2C1 (configuration not stated),–,–,inactive
CN(C)C(=O)N1CCN(C(=O)c2cccc(-c3ccccn3)c2)CC1,–,-14.7% [at 172 µM] (inactive),–
CC1=C[C@@H](CNC(C)C)[C@H](C(C)C)C[C@H]1Cc1nnc(-c2ccc(N(C)C)cc2)o1,31.6 µM (active),–,–
COCc1nc(-c2ccc(NC(=O)Cn3nc4c(cc3=O)CCCC4)cc2)n[nH]1,–,-7.47% (inactive),–
COCc1nnc2n1CCC(NC(=O)CCc1c(C)nn(C)c1C)CC2 (configuration not stated),–,-4.91% (inactive),–
O=C(CC1CCN(C(=O)c2ccccc2)C1)NC1CC1 (configuration not stated),–,-7.16% (inactive),–
O=C(O)C[C@@H]1CCN(C(=O)c2ccc(C(F)(F)F)cc2)C[C@@H]1CCN1CCN(c2ccc(F)cc2)CC1,–,–,inactive
OC1(CN2CCC(CCn3cccn3)CC2)CNCCOC1 (configuration not stated),–,-5.79% (inactive),–
O=C(c1ccccn1)N1CCCC(c2nc(CCOCC3CCOCC3)no2)C1 (configuration not stated),–,-18.8% (inactive),–
CSc1ccc(-c2cccc(CN3CCC(N[S+](=O)([O-])c4cccs4)CC3)c2)cc1,22.4 µM (active),–,–
COc1cccc(S(=O)(=O)N2CCC(n3cnnc3C3CC3)CC2)c1,–,-22.4% (inactive),–
C=CCNC(=O)N[C@H]1CO[C@H]2[C@@H]1OC[C@H]2OC(=O)Nc1cccc(C(C)=O)c1,–,-23.8% [at 172 µM] (inactive),–
CCCCc1ccc(NC(=O)Cn2ccn3nc(-c4ccc(F)cc4)c(CO)c3c2=O)cc1,–,-0.406% (inactive),–
O=C(c1ccccc1F)N1CCC2(CC1)N(c1ccccc1)C(=O)CS2(=O)=O,–,1.12% (inactive),–
